Measured values taken from PubChem BioAssay (EPA / NIEHS).
Inconclusive results are not listed. Calls of active or inactive are those of the source. The calls were made as follows: active = hit-call score of the fitted dose curve at least 0.9, where 1 is the maximum; inconclusive = response in the unintended direction; inactive = score below 0.9.

Target: Oxysterols receptor LXR-alpha (Homo sapiens) (UniProt Q13133)
Assay: ATG_LXRa_TRANS: Attagene TRANS-FACTORIAL HepG2 Assay for human Liver X Receptor alpha (LXRa) (AID 2282980)
Conditions: HepG2 Attagene TRANS reporter, LXRa transactivation
Outline: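 Transfect HepG2 with GAL4-UAS multiplex reporter constructs (TRANS format, chimeric receptor-GAL4); treat 24 h; extract RNA, reverse-transcribe, PCR-amplify, FAM-label, HpaI-digest; resolve fragments by capillary electrophoresis. Upward response vs DMSO.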

Sequence of Oxysterols receptor LXR-alpha (Homo sapiens) (Q13133 whole entry, looked up): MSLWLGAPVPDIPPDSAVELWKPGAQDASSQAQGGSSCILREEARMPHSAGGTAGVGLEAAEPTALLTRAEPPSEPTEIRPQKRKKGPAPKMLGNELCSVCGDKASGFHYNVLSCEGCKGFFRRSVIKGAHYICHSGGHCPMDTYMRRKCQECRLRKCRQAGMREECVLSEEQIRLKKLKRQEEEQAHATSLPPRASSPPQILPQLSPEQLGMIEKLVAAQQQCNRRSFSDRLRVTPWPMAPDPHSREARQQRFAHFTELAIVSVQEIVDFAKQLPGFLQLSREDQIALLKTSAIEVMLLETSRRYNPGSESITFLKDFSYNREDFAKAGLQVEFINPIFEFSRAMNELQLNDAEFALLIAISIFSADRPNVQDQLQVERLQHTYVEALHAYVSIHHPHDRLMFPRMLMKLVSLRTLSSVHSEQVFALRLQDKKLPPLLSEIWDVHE

| Compound | outcome | AC50 |
| --- | --- | --- |
| COC(=O)c1ccc(OC)cc1 | inactive | – |
| CCCCCCC(O)CCCCCCCCCCC(=O)O (stereo not given) | inactive | – |
| O=C(O)COCC(=O)O | inactive | – |
| OCc1cccc(Oc2ccccc2)c1 | inactive | – |
| CN(C)CCOC(C)(c1ccccc1)c1ccccn1 (stereo not given) | inactive | – |
| COS(=O)(=O)O | inactive | – |
| [Cl][Au]([Cl])[Cl] | inactive | – |
| O=C(O)CCCCCCCCC(=O)O | inactive | – |
| Oc1ccc2cc(SSc3ccc4cc(O)ccc4c3)ccc2c1 | inactive | – |
| CC(C)(C)C1=CC(=O)C(C(C)(C)C)=CC1=O | inactive | – |
| COc1ccc(CCC(C)=O)cc1 | inactive | – |
| CC(C)C[C@H](NC(=O)OCC1c2ccccc2-c2ccccc21)C(=O)O | inactive | – |
| O=[N+]([O-])c1ccc(O)cc1C(F)(F)F | inactive | – |
| O=C(O)c1ccc(O)cc1 | inactive | – |
| CC1C2CC(CC2C2CCCC(O)C2)C1(C)C (stereo not given) | – | 33.4 µM (active) |
| CC1(C)C2=CCCC(C)(C)[C@]23CC[C@H]1C3 | inactive | – |
| OCc1ccc(Cl)cc1Cl | inactive | – |
| CC1(C)COCN1 | inactive | – |
| CCOC(=O)CN | inactive | – |
| CCCCCCC(C)Nc1ccc(Nc2ccccc2)cc1 (stereo not given) | inactive | – |
| CC/C=C\CC/C=C/CO | inactive | – |

Target: Oxysterols receptor LXR-beta (Homo sapiens) (UniProt P55055)
Assay: ATG_LXRb_TRANS: Attagene TRANS-FACTORIAL HepG2 Assay for human Liver X Receptor beta (LXRb) (AID 2282981)
Conditions: HepG2 Attagene TRANS GAL4-LXRb reporter, mRNA
Outline: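 After 24 h chemical treatment of transfected HepG2 cells carrying exogenous NR-Gal4 chimeras, reporter mRNA was quantified by fluorescent RT-PCR and capillary electrophoresis; activity taken as increase over DMSO controls.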

Sequence of Oxysterols receptor LXR-beta (Homo sapiens) (P55055 whole entry, looked up): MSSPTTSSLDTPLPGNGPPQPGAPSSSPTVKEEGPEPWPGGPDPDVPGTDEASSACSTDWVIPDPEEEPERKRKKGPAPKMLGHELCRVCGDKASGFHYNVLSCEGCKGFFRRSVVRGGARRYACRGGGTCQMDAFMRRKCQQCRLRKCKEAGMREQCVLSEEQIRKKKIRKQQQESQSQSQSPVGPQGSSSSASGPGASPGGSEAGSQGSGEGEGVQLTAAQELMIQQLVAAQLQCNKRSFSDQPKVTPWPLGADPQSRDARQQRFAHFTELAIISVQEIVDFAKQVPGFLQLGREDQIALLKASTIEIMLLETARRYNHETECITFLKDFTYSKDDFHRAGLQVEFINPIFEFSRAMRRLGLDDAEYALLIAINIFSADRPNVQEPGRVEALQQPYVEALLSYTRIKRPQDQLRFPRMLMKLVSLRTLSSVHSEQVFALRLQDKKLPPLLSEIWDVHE

| Compound | outcome | AC50 |
| --- | --- | --- |
| CCOC(=O)[C@@H](C)Oc1ccc(Oc2nc3ccc(Cl)cc3o2)cc1 | inactive | – |
| CCCCCCCCCCCCCCCC(=O)OC/C=C(C)/C=C/C=C(C)/C=C/C1=C(C)CCCC1(C)C | inactive | – |
| CSc1c(Cl)c(Cl)c(Cl)c(Cl)c1Cl | inactive | – |
| CC(C)(C)OC(=O)c1ccc(O)cc1 | inactive | – |
| Cc1cc(S(=O)(=O)O)ccc1N=Nc1c(O)ccc2ccccc12 | inactive | – |
| C[C@H]1C[C@@H](O)CC(C)(C)C1 | inactive | – |
| CCCCCCCCCCCCN1CCCCCC1=O | inactive | – |
| Cc1ccc(S(=O)(=O)Oc2ccc(N=Nc3ccc(-c4ccc(N=Nc5c(O)ccc6cc(S(=O)(=O)O)cc(S(=O)(=O)O)c56)c(C)c4)cc3C)cc2)cc1 | inactive | – |
| C=CC(C)(O)CCC=C(C)C (stereo not given) | inactive | – |
| C[Si](C)(C)O[Si](C)(C)C | inactive | – |
| CN(C)CCOc1ccc(/C(=C(/CCCl)c2ccccc2)c2ccccc2)cc1 | inactive | – |
| Nc1ccc2cc(S(=O)(=O)O)cc(O)c2c1N=Nc1ccccc1C(F)(F)F | inactive | – |
| CCc1cc(Cc2cc(CC)cc(C(C)(C)C)c2O)c(O)c(C(C)(C)C)c1 | inactive | – |
| O=C(Nc1ccc([N+](=O)[O-])cc1)Nc1ccc([N+](=O)[O-])cc1 (tested in a mixture with another compound) | inactive | – |
| O=C(Nc1ccc2c(c1)Cc1ccccc1-2)C(F)(F)F | inactive | – |
| COC(=O)c1ccc(OC)cc1 | inactive | – |

| Compound | outcome | AC50 |
| --- | --- | --- |
| CCCCCCC(O)CCCCCCCCCCC(=O)O (stereo not given) | inactive | – |
| O=C(O)COCC(=O)O | inactive | – |
| OCc1cccc(Oc2ccccc2)c1 | inactive | – |
| CN(C)CCOC(C)(c1ccccc1)c1ccccn1 (stereo not given) | inactive | – |
| COS(=O)(=O)O | inactive | – |
| [Cl][Au]([Cl])[Cl] | inactive | – |
| O=C(O)CCCCCCCCC(=O)O | inactive | – |
| Oc1ccc2cc(SSc3ccc4cc(O)ccc4c3)ccc2c1 | inactive | – |
| CC(C)(C)C1=CC(=O)C(C(C)(C)C)=CC1=O | inactive | – |
| COc1ccc(CCC(C)=O)cc1 | inactive | – |
| O=[N+]([O-])c1ccc(O)cc1C(F)(F)F | inactive | – |
| CC1C2CC(CC2C2CCCC(O)C2)C1(C)C (stereo not given) | – | 62.5 µM (active) |
| CC1(C)C2=CCCC(C)(C)[C@]23CC[C@H]1C3 | inactive | – |
| CC1(C)COCN1 | inactive | – |
| CCCCCCC(C)Nc1ccc(Nc2ccccc2)cc1 (stereo not given) | inactive | – |
| CC/C=C\CC/C=C/CO | inactive | – |

Target: Hepatocyte nuclear factor 4-alpha (Homo sapiens) (UniProt P41235)
Assay: ATG_HNF4a_TRANS: Attagene TRANS-FACTORIAL HepG2 Assay for human Hepatocyte Nuclear Factor 4 alpha (HNF4a) (AID 2282982)
Conditions: HepG2 HNF4a transactivation reporter, mRNA readout
Outline: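 Activity of an exogenous HNF4a–Gal4 fusion scored as induced GAL4-UAS reporter transcripts after 24 h chemical exposure of transfected human HepG2 cells. Read-out via RT-PCR with 6-FAM labelling and capillary electrophoresis; rise over DMSO baseline.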

Sequence of Hepatocyte nuclear factor 4-alpha (Homo sapiens) (P41235 whole entry, looked up): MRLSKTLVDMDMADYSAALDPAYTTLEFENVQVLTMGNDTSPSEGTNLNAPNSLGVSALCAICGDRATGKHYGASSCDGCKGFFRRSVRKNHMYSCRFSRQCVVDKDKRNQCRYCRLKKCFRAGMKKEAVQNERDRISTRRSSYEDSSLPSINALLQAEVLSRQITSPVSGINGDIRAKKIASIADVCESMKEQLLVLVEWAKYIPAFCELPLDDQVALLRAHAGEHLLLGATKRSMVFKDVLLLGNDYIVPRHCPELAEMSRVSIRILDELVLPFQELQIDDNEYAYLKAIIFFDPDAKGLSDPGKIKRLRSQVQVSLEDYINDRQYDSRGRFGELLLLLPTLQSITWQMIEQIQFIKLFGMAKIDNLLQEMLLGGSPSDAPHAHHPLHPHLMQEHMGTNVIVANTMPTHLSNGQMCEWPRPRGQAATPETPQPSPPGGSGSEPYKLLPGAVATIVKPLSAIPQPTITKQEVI

| Compound | outcome |
| --- | --- |
| CC(C)(C)OC(=O)c1ccc(O)cc1 | inactive |
| C[C@H]1C[C@@H](O)CC(C)(C)C1 | inactive |
| CCCCCCCCCCCCN1CCCCCC1=O | inactive |
| Cc1cc(CCC(=O)OCCOCCOCCOC(=O)CCc2cc(C)c(O)c(C(C)(C)C)c2)cc(C(C)(C)C)c1O | inactive |
| C[Si](C)(C)O[Si](C)(C)C | inactive |
| CCCCC(CC)COC(=O)c1ccc(O)cc1 (stereo not given) | inactive |
| Nc1ccc2cc(S(=O)(=O)O)cc(O)c2c1N=Nc1ccccc1C(F)(F)F | inactive |
| CCc1cc(Cc2cc(CC)cc(C(C)(C)C)c2O)c(O)c(C(C)(C)C)c1 | inactive |
| O=C(Nc1ccc2c(c1)Cc1ccccc1-2)C(F)(F)F | inactive |
| COC(=O)c1ccc(OC)cc1 | inactive |
| O=C(O)COCC(=O)O | inactive |
| OCc1cccc(Oc2ccccc2)c1 | inactive |
| COS(=O)(=O)O | inactive |
| [Cl][Au]([Cl])[Cl] | inactive |
| O=C(O)CCCCCCCCC(=O)O | inactive |
| Oc1ccc2cc(SSc3ccc4cc(O)ccc4c3)ccc2c1 | inactive |
| CC(C)C[C@H](NC(=O)OCC1c2ccccc2-c2ccccc21)C(=O)O | inactive |
| O=[N+]([O-])c1ccc(O)cc1C(F)(F)F | inactive |
| O=C(O)c1ccc(O)cc1 | inactive |
| OCc1ccc(Cl)cc1Cl | inactive |
| CC1(C)COCN1 | inactive |
| CCOC(=O)CN | inactive |
